Screening results: PubChem BioAssay, The Scripps Research Institute Molecular Screening Center
hgDAF12 agonist: H. glycines DAF-12 receptor agonists, primary screen, cell-based, luminescence, HEK293, GAL4 fusion, UAS-luciferase; Nuclear hormone receptor DAF-12 (Heterodera glycines), GAL4 fusion; HEK293 GAL4-hgDAF12 UAS-luciferase reporter, agonist luminescence; normalized to butyrate control; activation, % at 6.8 µM; 1.8% of 370,000 active; AID 687014, 2013;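 active = activation above a cutoff set at the mean of all screened compounds plus 3 SD, cut at about 10% in these data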;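 also: 0% = DMSO wells and 100% = sodium butyrate wells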
DAX1 inh-1: DAX1 (NR0B1) inhibitors on StAR promoter, primary screen, cell-based, luminescence, SF-1 (NR5A1), full-length DAX-1; inhibition, % at 6.8 µM; 1.1% of 370,000 active; AID 652010, 2013; HEK293T StAR-luciferase reporter, SF-1/DAX-1 repression relief;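 active = inhibition above the mean over all tested compounds plus 3 SD, cut at about 3.6% in these data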;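 also: 0% = DAX-1 cells with DMSO and 100% = cells lacking DAX-1 with DMSO; higher inhibition means more luminescence from relief of DAX-1 repression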
DAX1 inh-2: DAX1 (NR0B1) inhibitors, primary screen, cell-based, HEK293, Gal4-DAX1, luciferase luminescence | inhibition, % at 6.75 µM | 0.99% of 340,000 active | HEK293 Gal4-DAX1 luciferase reporter | AID 504766, 2011;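 active = inhibition above the mean over all tested compounds plus 3 SD, cut at about 4.2% in these data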;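 also: 0% = DAX1-transfected cells with DMSO and 100% = empty-vector control cells with DMSO; inhibition shows as a rise in luminescence from relieved DAX1 repression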
Target sequence (P51843 207-470 limits assumed): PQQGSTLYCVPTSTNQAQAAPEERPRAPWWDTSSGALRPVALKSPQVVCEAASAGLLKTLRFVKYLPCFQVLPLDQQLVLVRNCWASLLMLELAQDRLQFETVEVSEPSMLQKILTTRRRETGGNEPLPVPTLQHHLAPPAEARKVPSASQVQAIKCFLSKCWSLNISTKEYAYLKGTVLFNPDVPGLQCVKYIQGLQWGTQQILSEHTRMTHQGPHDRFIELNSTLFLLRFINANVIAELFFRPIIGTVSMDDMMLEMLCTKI
hcDAF12 agonist: H. contortus DAF-12 nuclear receptor activators, primary screen, cell-based, luminescence, HEK293, lit1-tk-luc reporter | 1.4% of 370,000 active | HEK293 hcDAF-12 lit1-tk-luc reporter; 0% DMSO, 100% Δ7-dafachronic acid | AID 652067, 2013 | activation, % at 6.8 µM;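 active = activation above the mean of all tested compounds plus 3 SD, cut at about 5.5% in these data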;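 also: 100% = response to 3 µM Δ7-dafachronic acid high control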
ssDAF12 agonist: S. stercoralis DAF-12 nuclear receptor activators, primary screen, cell-based, luminescence, HEK293, GRIP1 co-expression, lit1-tk-luc; HEK293 ssDAF-12/GRIP1 lit1-tk-luc reporter; % of 3 µM dafachronic acid response; activation, % at 6.8 µM; 1% of 370,000 active;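 active = activation above the mean over all tested compounds plus 3 SD, cut at about 0.9% in these data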;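 also: 0% = DMSO-only wells and 100% = 3 µM delta7-dafachronic acid wells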
Active calls of the source: *; . = no result given. Rows were chosen to be rich in hits. Some 4.1% of all compounds tested hit in one or more screens of this group.

SMILES	hgDAF12 agonist	DAX1 inh-1	DAX1 inh-2	hcDAF12 agonist	ssDAF12 agonist
CN(C)/C=N/c1cnc(C(=O)c2ccc(Cl)cc2)n1C	12.3*	2.9	3.0	6.4*	0.2
OCCNc1nc(Nc2cccc(O)c2)nc2ccccc12	4.7	-1.1	-1.1	-2.7	-1.4
CCCCCCCCN1C(=O)[C@@H](CC(=O)NCCC(C)C)C[C@@]2(C(=O)OC)C1=C[C@H](COCc1ccccc1)O[C@@H]2C	1.0	-1.4	.	-0.5	-1.7
CSc1snc(SCC(N)=O)c1C#N	11.8*	0.0	-0.1	-1.2	-1.5
CCCCN(C)C(=O)c1nc2ccccn2c1CN1CCC[C@H]1CO	-1.3	0.5	1.1	2.0	-0.9
OC(c1ccccc1)(c1ccccc1)C1CCN(CCCNc2ccc(Cl)cc2Cl)CC1	-2.1	-0.1	.	-2.4	-1.8
CCOc1ccc2nc(N/C(N)=N/C(=S)Nc3ccc(C)c(C)c3)nc(C)c2c1	1.8	-0.3	-0.7	-1.3	-0.5
S=C1c2ccccc2CN1c1ccccc1	5.1	0.0	1.2	6.0*	-1.1
CCOC(=O)CN1C(=O)[C@]2(OCCC=C[C@H]2C)c2ccccc21	-1.7	-0.3	.	-1.1	-1.3
COc1ccc(O)c(C(=O)CC(=O)c2ccc(F)cc2)c1	14.8*	1.4	-4.0	8.1*	1.0*
C=CCn1c(=O)c(C(=O)Nc2ccc(C)cc2)c(O)c2ccccc21	4.1	0.4	0.2	2.0	1.0*
CC(NC(=O)Nc1ccc(Cl)cc1)C(c1cccs1)N1CCOCC1 (centres undefined)	-0.8	-0.5	0.3	-1.3	1.5*
CCN1C(=O)[C@H]2[C@@H](c3ccc(-c4ccc(OC)cc4)cc3)N[C@@](CC(C)C)(C(=O)OC)[C@H]2C1=O	1.4	0.1	0.5	-0.2	-1.3
Nc1[nH]c(C(=O)c2ccccc2)c(-c2ccccn2)c1C(=O)c1c[nH]c2ccc(Br)cc12	0.8	.	.	0.0	-0.9
CN(C)C=Nc1nc2c(Br)ccc(Br)c2cc1C(=O)NCC(C)(C)C	-3.3	-1.1	.	0.4	-0.2
COc1cccc(/C=C2\CCc3ccccc3C2=O)c1	13.6*	1.6	0.4	4.0	0.1
COc1ccccc1OCCSc1nnnn1-c1ccc(C)cc1	4.3	1.3	-0.1	-1.5	-0.6
CCOC(=O)c1ccc(NC(=O)N(CC)CC)cc1	4.7	2.0	1.3	-0.3	-0.9
CCc1ccc2oc(-c3ccc(OC)cc3)cc(=Nc3cccc(C(=O)O)c3)c2c1	13.2*	3.3	-1.0	6.5*	0.2
COc1ccc(/C=C2\SC(=S)N(CCC(=O)Nc3ccccc3C(=O)O)C2=O)cc1	-1.9	-0.2	-1.1	-2.8	-0.8
c1ccc(-c2csc(-c3cccnc3)n2)cc1	11.1*	-0.4	0.7	3.2	-0.5
Cn1c(CNC(=O)CNS(=O)(=O)c2ccccc2)cc(=O)n(C)c1=O	0.7	3.8*	0.7	1.4	-1.5
COc1ccc2nc(NC(=O)c3ccccc3C(=O)O)sc2c1	2.8	0.6	-0.5	5.7*	0.0
CCOC(=O)N1CCN(S(=O)(=O)N2CCCC(C(=O)NCCCN3CC(C)CC(C)C3)C2)CC1 (centres undefined)	0.9	0.0	0.7	-1.3	-0.6
Cc1cccc(-c2nc(NCCCN(C)C)c3ccccc3n2)c1	-0.2	0.3	0.0	1.2	1.1*
SMILES	hgDAF12 agonist	DAX1 inh-1	DAX1 inh-2	hcDAF12 agonist	ssDAF12 agonist
COc1ccc(Nc2cc(C)c3c(O)cccc3n2)cc1	11.5*	0.3	0.9	0.9	-1.1
CCCCCCn1c(COc2ccccc2F)nnc1SCC(=O)c1c(N)n(C)c(=O)n(C)c1=O	-0.5	1.1	.	-0.6	1.2*
CSCCC(N=C(NS(=O)(=O)c1ccc(C)cc1)c1ccccc1)C(=O)O (centres undefined)	4.1	0.0	4.3*	1.7	-1.6
CCSc1ccccc1C(=O)Nc1cccnc1	2.9	0.7	4.7*	-1.1	-0.7
CCN(CC)CCN1C(=O)C(=O)/C(=C(/O)c2ccc(F)cc2)C1c1cccnc1 (centres undefined)	-0.4	0.0	5.0*	-1.2	-1.0
O=C(CCn1cccc1)N1CCc2ccccc21	3.5	1.6	0.4	-1.0	-1.0
CC(NC(=O)C(=O)N/N=C\c1cccc([N+](=O)[O-])c1)c1ccccc1 (centres undefined)	0.0	-0.4	5.0*	0.4	-1.4
CC(C)c1cc(C(=O)NCCc2ccccc2)no1	5.6	2.9	7.4*	4.5	0.9
COc1ccc(CNC(=O)CNC(=O)CNS(=O)(=O)c2ccc(C)c(C)c2)cc1	2.6	-0.3	0.9	0.2	0.9*
C[C@@H]1CN([C@H](C)CO)C(=O)CCCn2nncc2CO[C@@H]1CN(C)C(=O)Nc1cccc2ccccc12	1.1	-0.9	-0.8	1.8	-0.1
CCOc1ccc2nc(NC(=O)CN3C(=O)C4CCCCC4C3=O)sc2c1 (centres undefined)	5.9	3.7*	-0.1	0.3	-0.9
Nc1cccc(-c2nc3cc(S(=O)(=O)c4ccc5oc(-c6cccc(N)c6)nc5c4)ccc3o2)c1	-2.1	0.1	0.2	-1.0	-2.1
CCOc1ccc2c(c1)ncn2Cc1ccccc1	0.5	0.6	4.7*	0.0	-1.4
COc1ccccc1-c1cccc([C@@H]2C[C@H]3[C@H](CON3C)CN2C)c1	-2.5	3.8*	0.4	-0.7	-0.5
CCOC(=O)Cn1cc(CN2C(C(=O)OC)CN(Cc3ccc(Cl)cc3)CCS2(=O)=O)nn1 (centres undefined)	-0.5	0.0	.	-0.3	-0.2
O=C(CCCCCNC(=O)N1CCn2c1nc1ccccc12)N[C@@H](Cc1ccccc1)C(=O)O	1.5	0.7	4.5*	-0.1	-0.3
Cc1ccc2nc(NCCc3ccc(Cl)cc3)c3nncn3c2c1	0.5	0.0	1.5	0.1	-1.1
COc1cc(C=Nn2c(-c3cc(-c4ccccc4)n[nH]3)n[nH]c2=S)ccc1OC(C)=O	3.8	-0.9	.	-2.3	-1.9
CC(=O)N/C(=C\c1ccccc1)C(=O)OCC(=O)NC1CCCC1	1.5	0.4	1.1	6.4*	-0.3
O=C(Nc1ccccc1C(=O)NC(Cc1c[nH]c2ccccc12)C(=O)O)c1ccco1 (centres undefined)	4.0	-0.2	1.0	2.3	1.4*
COc1ccc(NC(=O)N(C)[C@H]2C[C@H]3c4[nH]c5c(-c6ccccc6)cccc5c4CCN3C(=O)[C@H]2[C@H](C)O)cc1	-4.6	-1.2	.	-2.0	-0.8
Cc1ccc(NC(=O)CS(=O)CC(=O)N(C(C)C(=O)NC2CCCCC2)C(C)(C)C)cc1 (centres undefined)	0.0	0.0	1.1	-2.3	-0.8
O=c1c(O)c(-c2cccs2)oc2ccc(Cl)cc12	1.9	0.2	0.3	0.3	-1.7
Cc1cccc(CN2CCC(Oc3ccc(C(=O)N4CCCC4)cc3)CC2)n1	0.1	-0.6	0.1	-0.5	-0.3
